“And” between values parts separate entries of the source, which are not always exact repeats. Identical values can stand only once. Results filed as inconclusive are left out. For some assays here: Entries with a potency or affinity are not part of this list. The source made the active and inactive calls. Unless noted, how the calls were made is not given here.
Legend:
[1] = Ebola virus entry assay, green fluorescence channel
[2] = Ebola virus entry assay, ratio channel
[3] = qHTS for Activators of Parkin Expression: LOPAC Validation Assay (FLuc Reporter) (AID 720573; active means well fitted curve in the direction sought with a large enough effect; an effect the other way counts as inactive or inconclusive;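 further: 0% = DMSO and 100% = positive control compounds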); details: Cell line, PRKN promoter firefly luciferase reporter, vehicle wells = 0, positive control = 100%; series mostly up to 46.1 µM
How it was run: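 FLuc luminescence read-out from a neuronal line expressing a Parkin-promoter-driven coincidence reporter. Cells treated 24 h at 37 C, 5% CO2 with compounds at 7 concentrations; signal increase normalized to DMSO and positive control.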

[4] = target: T1, Hexokinase-4 (Homo sapiens) + Glucokinase regulatory protein (Homo sapiens) (UniProt P35557+Q14397); experiment: qHTS assay for inhibitors of recombinant human GCK-GKRP interaction: Diaphorase-coupled assay (AID 743205; active means well fitted curve in the direction sought with a large enough effect; an effect the other way counts as inactive or inconclusive); details: G6PDH/diaphorase resorufin fluorescence; series mostly up to 57.5 µM
T1 sequence (P35557 whole entry, looked up): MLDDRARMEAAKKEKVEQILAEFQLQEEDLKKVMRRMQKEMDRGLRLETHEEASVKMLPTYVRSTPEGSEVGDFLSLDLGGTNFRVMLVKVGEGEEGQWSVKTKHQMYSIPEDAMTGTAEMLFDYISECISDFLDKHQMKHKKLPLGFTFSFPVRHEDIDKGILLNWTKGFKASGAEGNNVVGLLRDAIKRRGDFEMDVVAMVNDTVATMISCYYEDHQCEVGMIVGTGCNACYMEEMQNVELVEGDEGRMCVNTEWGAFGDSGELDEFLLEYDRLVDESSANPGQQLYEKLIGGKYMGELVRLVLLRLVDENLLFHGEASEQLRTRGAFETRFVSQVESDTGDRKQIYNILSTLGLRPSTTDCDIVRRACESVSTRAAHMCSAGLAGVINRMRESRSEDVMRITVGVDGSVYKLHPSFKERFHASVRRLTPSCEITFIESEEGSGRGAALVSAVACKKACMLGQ
T1 sequence (Q14397 whole entry, looked up): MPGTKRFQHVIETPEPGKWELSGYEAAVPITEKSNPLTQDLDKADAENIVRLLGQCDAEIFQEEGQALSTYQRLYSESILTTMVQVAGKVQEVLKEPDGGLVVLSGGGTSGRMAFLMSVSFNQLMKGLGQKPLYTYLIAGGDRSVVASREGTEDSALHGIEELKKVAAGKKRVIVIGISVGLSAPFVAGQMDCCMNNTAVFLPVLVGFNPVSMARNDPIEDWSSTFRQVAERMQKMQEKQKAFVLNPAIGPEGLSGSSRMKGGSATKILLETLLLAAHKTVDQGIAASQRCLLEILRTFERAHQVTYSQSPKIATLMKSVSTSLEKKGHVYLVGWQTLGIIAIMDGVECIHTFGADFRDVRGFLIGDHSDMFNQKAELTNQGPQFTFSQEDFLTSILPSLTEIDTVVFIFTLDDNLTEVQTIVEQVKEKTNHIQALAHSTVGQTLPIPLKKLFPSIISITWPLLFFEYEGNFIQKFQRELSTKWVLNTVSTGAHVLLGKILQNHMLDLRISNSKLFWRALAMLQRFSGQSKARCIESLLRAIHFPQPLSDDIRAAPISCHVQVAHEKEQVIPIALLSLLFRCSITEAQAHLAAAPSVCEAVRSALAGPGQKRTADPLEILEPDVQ
How it was run: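 Resorufin fluorescence (525/590 nm), read each minute over 30 min, reports GCK activity coupled via G6PDH and diaphorase. Reaction: 10 nM GST-GCK, 10 nM FLAG-GKRP, 5 mM glucose, 0.4 mM ATP, 0.15 mM NADP+, 0.1 mM resazurin.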

[5] = target: T1, Hexokinase-4 (Homo sapiens) + Glucokinase regulatory protein (Homo sapiens); experiment: qHTS assay for inhibitors of recombinant human GCK-GKRP interaction: ADP-Glo assay (AID 743206; active means well fitted curve in the direction sought with a large enough effect; an effect the other way counts as inactive or inconclusive;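 further: plate controls were DMSO plus enzyme for no effect and no enzyme for full effect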); details: ADP-Glo luminescence, 60 min, 0% = vehicle-only wells with enzyme present; series mostly up to 76.9 µM
How it was run: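 Pin-transferred compounds meet a 15 nM GST-GCK/15 nM FLAG-GKRP/2 uM S6P mix (dispense concentrations). ATP is then added to 0.4 mM final with 5 mM glucose, and the reaction runs 60 min at room temperature. ADP is quantified luminescently.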

[6] = qHTS Assay for Identifying Gametocytocidal Compounds (AID 743244; active means well fitted curve in the direction sought with a large enough effect; an effect the other way counts as inactive or inconclusive;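 further: on the % scale 0 is the no-effect control and ±100 the full control effect; actives lower the fluorescent signal which means gametocytes are killed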); details: P. falciparum 3D7 stage III-V gametocytes, alamarBlue, 72 h; max response: stronger effect = lower value
How it was run: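 Fluorescence at Ex 525/Em 598 nm, recorded 24 h after alamarBlue addition, reports residual metabolic activity of 3D7 gametocytes (stages III–V) following 72 h compound exposure at 37 °C, 5% CO2.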

[7] = qHTS profiling of the MIPE4 collection as inhibitors of Plasmodium falciparum (3D7) proliferation (AID 743344);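 further: scaled between DMSO vehicle wells and 0.29 µM artemisinin as full inhibition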; details: P. falciparum 3D7 in erythrocytes, SYBR Green DNA fluorescence, 72 h; at 28.5 µM (top of the series) unless noted
How it was run: (§1)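 Parasite DNA was quantified by SYBR Green I fluorescence (ex 485, em 535 nm) after overnight lysis in saponin/Triton buffer at room temperature. Cultures at 0.3% parasitemia and 2.5% hematocrit were first exposed to compound for 72 h at 37 C; signals were normalised to artemisinin (0.29 uM) and vehicle wells.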

[8] = qHTS profiling of the MIPE4 collection as inhibitors of Plasmodium falciparum (DD2) proliferation (AID 743345); details: P. falciparum Dd2 in erythrocytes, SYBR Green DNA, 72 h; at 28.5 µM (top of the series) unless noted
How it was run: as §1

[9] = qHTS profiling of the MIPE4 collection as inhibitors of Plasmodium falciparum (DD2) proliferation (Rep 2) (AID 743346); details: P. falciparum Dd2 in erythrocytes, SYBR Green DNA, 72 h; at 28.5 µM (top of the series) unless noted
How it was run: as §1

[10] = qHTS profiling of the MIPE4 collection as inhibitors of Plasmodium falciparum (HB3) proliferation (AID 743347);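 further: plate controls were DMSO vehicle wells for no effect and artemisinin wells for full effect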; details: P. falciparum HB3 in erythrocytes, SYBR Green DNA, 72 h; at 28.5 µM (top of the series) unless noted
How it was run: as §1
Wherever efficacy is given: 0% is about no effect.

O=c1cc(O)c(Cl)c[nH]1
efficacy [1]: -17.7% (inactive)
outcome [2]: inactive

CC(=O)c1cc2ccccc2s1
efficacy [1]: -31.8% (inactive)
outcome [2]: inactive

c1ccc2sc(SSc3nc4ccccc4s3)nc2c1
efficacy [1]: -14.3% (inactive)
outcome [2]: inactive

Cc1ncc(CO)c(CN)c1O
efficacy [1]: -11.8% (inactive)
outcome [2]: inactive

O=C(NC(Cc1cc(=O)[nH]c2ccccc12)C(=O)O)c1ccc(Cl)cc1 (stereo not given)
efficacy [1]: -33.1% (inactive)
outcome [2]: inactive

O=C(O)[C@@H]1[C@H]2C[C@H]3c4[nH]c5ccccc5c4CCN3C[C@@H]2CC[C@@H]1O
efficacy [1]: 38.8% (inactive)
outcome [2]: inactive

COc1nccnc1NS(=O)(=O)c1ccc(N)cc1
efficacy [1]: -13.7% (inactive)
outcome [2]: inactive

CCN1CCC[C@H]1CNC(=O)c1c(OC)ccc(Br)c1OC
efficacy [1]: -13.7% (inactive)
outcome [2]: inactive

Cc1nc([N+](=O)[O-])cn1-c1ccc([N+](=O)[O-])cc1
efficacy [1]: -13.8% (inactive)
outcome [2]: inactive

CCCCC(=O)OCC(=O)[C@H]1[C@H](C)C[C@H]2[C@@H]3C[C@H](F)C4=CC(=O)C=C[C@]4(C)[C@@]3(F)[C@@H](O)C[C@@]21C
efficacy [1]: 21.9% (inactive)
outcome [2]: inactive

NCCS(=O)(=O)O
efficacy [1]: 39.2% (inactive)
outcome [2]: inactive

O=C(CCCl)NCc1ccccc1
efficacy [1]: -26.1% (inactive)
outcome [2]: inactive

Cc1ncc(CO)c(CO)c1O
efficacy [1]: -13.2% (inactive)
outcome [2]: inactive

COc1cc2c3cc1Oc1cc(ccc1O)C[C@@H]1c4c(cc(OC)c(O)c4Oc4ccc(cc4)C[C@@H]3N(C)CC2)CC[N+]1(C)C
efficacy [1]: -16.5% (inactive)
outcome [2]: inactive

CCN(CC)CCNC(=O)c1ccc(N)cc1
efficacy [1]: -17.1% (inactive)
outcome [2]: inactive

O=[N+]([O-])c1ccc(/C=N\O)o1
efficacy [1]: 8.52% (inactive)
outcome [2]: inactive

CC1CCc2c(N3CCC(O)CC3)c(F)cc3c(=O)c(C(=O)O)cn1c23 (stereo not given)
efficacy [1]: -9.77% (inactive)
outcome [2]: inactive

C[C@H]1O[C@@H](n2cc(F)c(=O)[nH]c2=O)[C@H](O)[C@@H]1O
efficacy [1]: -18.2% (inactive)
outcome [2]: inactive

CC(C)=CCC/C(C)=C/CO
efficacy [1]: -28.2% (inactive)
outcome [2]: inactive

CC(C)(C)CC(C)(C)c1ccc(OCCOCC[N+](C)(C)Cc2ccccc2)cc1
efficacy [1]: -219% (inactive)
AC50 [2]: 2.51 µM (active)

O=c1[nH]c(=O)n([C@H]2CCCO2)cc1F
efficacy [1]: -34.9% (inactive)
outcome [2]: inactive

CCN(CC)C(=O)c1ccc(O)c(OC)c1
efficacy [1]: 13.1% (inactive)
outcome [2]: inactive

O=C1CC[C@H](C(=O)N2CCCCC2)N1
efficacy [1]: -19.2% (inactive)
outcome [2]: inactive

CN(c1nccc(=O)[nH]1)C1CCN(c2nc3ccccc3n2Cc2ccc(F)cc2)CC1
efficacy [1]: 66.4% (inactive)
outcome [2]: inactive

COc1ccc(C(=O)c2ccccc2)c(O)c1
efficacy [1]: 30% (inactive)
outcome [2]: inactive

NCCNCCNCCNCCN
efficacy [1]: -17.9% (inactive)
outcome [2]: inactive

C[N+](C)(C)CCCCCC[N+](C)(C)C
efficacy [1]: -15% (inactive)
outcome [2]: inactive

CC1(C)O[C@@H]2C[C@H]3[C@@H]4CCC5=CC(=O)C=C[C@]5(C)[C@@H]4[C@@H](O)C[C@]3(C)[C@]2(C(=O)CO)O1
efficacy [1]: 50.6% (inactive)
outcome [2]: inactive

CN1CCN(c2c(F)cc3c(=O)c(C(=O)O)cn4c3c2SCC4)CC1
efficacy [1]: -11.6% (inactive)
outcome [2]: inactive

Cc1nc2ccccn2c(=O)c1CCN1CCC(C(=O)c2ccc(F)cc2)CC1
efficacy [1]: 25.5% (inactive)
outcome [2]: inactive

C/C=C1\[C@H]2C=C(C)C[C@]1(N)c1ccc(=O)[nH]c1C2
efficacy [1]: 25.8% (inactive)
outcome [2]: inactive

O=C1NCC2(CCN(CCc3ccccc3)CC2)O1
efficacy [1]: 10.9% (inactive)
outcome [2]: inactive

O=C1OC(CCN2CCCCC2)OC1(c1ccccc1)c1ccccc1 (stereo not given)
efficacy [1]: -23.4% (inactive)
outcome [2]: inactive

CCC1(c2ccc(N)cc2)CCC(=O)NC1=O (stereo not given)
outcome [3]: inactive
outcome [4]: inactive
outcome [5]: inactive
max response [6]: 3.2% (inactive) and 30.1% (inactive)
parasite growth, % of DMSO control [7]: 89%
parasite growth remaining, % of DMSO control (lower = more inhibition) [8]: 103%
parasite growth, % of control (lower = inhibition) [9]: 117%
growth, % of control [10]: 101%
efficacy [1]: -15.9% (inactive)
outcome [2]: inactive

CCN(Cc1ccncc1)C(=O)C(CO)c1ccccc1 (stereo not given)
efficacy [1]: -24.3% (inactive)
outcome [2]: inactive

CS(=O)(=O)c1ccc([C@@H](O)[C@@H](CF)NC(=O)C(Cl)Cl)cc1
efficacy [1]: -18.1% (inactive)
outcome [2]: inactive
